From PubChem BioAssay
Shown are actives, neighbours in structure and some others; about 2.2% of the full set was active somewhere.
Abeta yeast res: qHTS for compounds that reverse cellular toxicity of Amyloid beta (A-beta) peptide in yeast: Primary Screen. yeast expressing A-beta42, growth rescue, OD600, 48 h; response scale: 0% DMSO, 100% iron-clioquinol control. Potency, µM (series often up to 46.1 µM), most hits filed as activators. actives 0.063% (n = 410,000); also: nearly all actives have a fitted effect of over 55% in size
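Yeast growth medium received pinned compounds, then yeast cells expressing toxic A-beta were added; plates incubated at 30 C for 48 hr. Growth read as absorbance at 600 nm, normalized to DMSO and equimolar FeCl3 plus clioquinol controls.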
aSyn rescue: qHTS of alpha-syn Inhibitors. Yeast expressing alpha-synuclein, growth rescue, BacTiter-Glo, 24 h. Potency, µM (series often up to 46.1 µM), without a hit: at the highest dose growth rescue (activation), most hits filed as activators. actives 0.14% (n = 370,000); also: % of control where 0% means no effect; nearly all actives have a fitted effect of over 65% in size
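Readout is rescue of growth in alpha-synuclein-expressing yeast, so inhibitors of toxicity appear as activators. Growth after 24 hr at 30 deg C in galactose medium is quantified by luminescence.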
FUS yeast rescue: qHTS for Suppressors of FUS Proteinopathy: Primary screen using FUS-linked yeast assay; S. cerevisiae FUS-expressing, growth rescue, OD600, 24 h; Potency, µM (top dose mostly 76.6 µM), usual class: activators; actives 0.24% (n = 390,000);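 also: plate controls were DMSO vehicle for no effect and reference control for full effect; nearly all actives have a fitted effect of over 55% in size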
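Yeast FUS proteinopathy model; galactose-induced FUS (2%), starting OD 0.005. Cpds in dilution series, 24hr, 30C, 99% humidity. Abs 600 nm growth. Pos ctrl CP55940 (top 92uM final); neg ctrl DMSO.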
ERG Ets-DNA blk: qHTS for Small Molecule Inhibitors of the ERG Ets/DNA interaction; Transcriptional regulator ERG (Homo sapiens), P11308; fluorescence polarization, His-ERG Ets domain / labelled DNA; Potency, µM (doses to about 76.9 µM), for the others: at the highest dose FP activity, negative = inhibition, most hits filed as inhibitors; actives 0.028% (n = 370,000); AID 624246, 2012; active = well fitted inhibition curve with a large enough effect in the polarisation, with a control signal flat; inconclusive = small, poorly fitted or top-dose-only effect, or effect the other way, or a change in a side signal; inactive = no such curve, though single readings can be large or run the other way; the % refers to the polarisation;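 also: polarization taken with two DNA probes labelled with fluorescein and Texas red; % of control where 0% means no effect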
Target sequence (P11308 whole entry, looked up, the tested form may be a part): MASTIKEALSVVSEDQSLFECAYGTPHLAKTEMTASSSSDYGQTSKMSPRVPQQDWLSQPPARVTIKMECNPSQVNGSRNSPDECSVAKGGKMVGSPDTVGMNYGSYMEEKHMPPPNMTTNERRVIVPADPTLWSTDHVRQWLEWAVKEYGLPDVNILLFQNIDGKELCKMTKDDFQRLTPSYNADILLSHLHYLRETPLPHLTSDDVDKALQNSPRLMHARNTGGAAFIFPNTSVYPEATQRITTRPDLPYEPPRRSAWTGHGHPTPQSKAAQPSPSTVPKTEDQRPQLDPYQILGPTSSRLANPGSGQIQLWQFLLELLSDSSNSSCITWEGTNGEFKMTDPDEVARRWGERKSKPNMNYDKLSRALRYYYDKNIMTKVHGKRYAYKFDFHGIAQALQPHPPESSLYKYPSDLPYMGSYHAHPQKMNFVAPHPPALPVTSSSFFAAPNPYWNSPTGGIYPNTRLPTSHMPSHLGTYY
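His-tagged ERG Ets domain (1 uM in the protein solution; 300mM KCl, 50mM Tris-HCl, 1mM EDTA, 1mM DTT, pH 7.5) received compound, then a probe mix of 5 nM fluorescein-DNA and 100nM Texas-615-DNA. Fluorescence polarization was read for both dyes.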
Mito fusion yeast: qHTS Assay for Small Molecule Inhibitors of Mitochondrial Division or Activators of Mitochondrial Fusion | S. cerevisiae fusion-defective mutant growth rescue, CellTiterGlo 48 h | actives 0.23% (n = 320,000) | AID 485298, 2010 | Potency, µM (highest dose often 46.1 µM), for the others: at the highest dose growth rescue (activation), hits mostly activators; also: % of control where 0% means no effect; nearly all actives have a fitted effect of over 45% in size
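Luminescent cell viability in 1536-well qHTS format served as the measure of rescued growth in ts fusion-mutant S. cerevisiae cultured on non-fermentable YPEG for 48 hours at 37C.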
TDP43 rescue: qHTS of TDP-43 Inhibitors; TDP-43 expressing yeast growth rescue, BacTiter-Glo, 24 h; Potency, µM (titrated, usually from 46.1 µM), inactives show at the highest dose growth rescue (activation), most hits filed as activators; actives 1.8% (n = 410,000); also: % of control where 0% means no effect; nearly all actives have a fitted effect of over 50% in size
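Galactose-induced TDP-43 yeast, OD600=0.02, compound pinned; 24 hr, 30 deg C; BacTiter-Glo luminescence for growth. Inhibitors of TDP-43 toxicity read as activators.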
* hit, by the source's call; i = inactive; ? = inconclusive; nt = no result given; [ ] = another dose, or the depositor's remark. Unless noted, calls follow the shape of the dose curve; as a rule, active = well fitted curve in the direction sought with a large enough effect; inconclusive = small, poorly fitted or top-dose-only effect, or another doubt; inactive = no such curve, though single readings can be large; an effect the other way counts as inactive or inconclusive. Potency is read from the fitted curve at half-maximal effect.

SMILES	Abeta yeast res	aSyn rescue	FUS yeast rescue	ERG Ets-DNA blk	Mito fusion yeast	TDP43 rescue
NC(=O)c1ncn([C@@H]2O[C@H](CNCc3ccc(OCC(=O)Nc4nccs4)cc3)[C@@H](O)[C@H]2O)n1	i	-10%	i	7%	nt	0%
COc1ccc(-c2nc3cc(C)c(Br)c(C)n3c2CC2CCCCC2)cc1OC	i	2%	i	nt	nt	22µM*
Cc1cccc(COc2ccccc2C(=O)N(C)CC(=O)Nc2cccc(F)c2)c1	i	0%[1.84 µM]	i	4%	?	25µM*
Clc1cccc(-c2cc3nc4c(c(NCc5ccco5)n3n2)CCCC4)c1	i	-47%	i	nt	-17%	?
Oc1sc(C=Nc2ccc(F)cc2)c2ccccc12	i	0%	i	-7%	-3%	0.63µM*
O=C(C1CCCN1S(=O)(=O)c1ccccc1[N+](=O)[O-])N1CCc2ccccc2C1 (centres undefined)	nt	nt	i	nt	nt	nt
Cc1ccc(CCN=c2c([N+](=O)[O-])nn(-c3ccccc3)n2O)cc1	i	20%	i	-8%	6%	11µM*
O=c1c2ccccc2nnn1CSc1ccc2c(c1)OCCO2	i	?	i	0%	-3%	11µM*
Cc1ccc(CONS(=O)(=O)c2cc(C)ccc2C)cc1	i	-57%	i	8%	?	32µM*
COc1ccc(Cl)cc1NC(=O)CCS(=O)(=O)c1cccc2nonc12	i	nt	i	6%	nt	-11%
CCN(CC)S(=O)(=O)c1cnccc1N1CCN(c2cccc(Cl)c2)CC1	i	2%	i	-1%	13µM*	?
COc1ccc2c(c1)OC[C@H]1[C@H]2N2C(=O)c3cc(F)ccc3NC(=O)[C@@]2(C)[C@H]1c1ccccc1	i	8%	i	-4%	nt	20µM*
COc1ccc([C@H]2CC(=O)C=C(c3ccc(C)c([N+](=O)[O-])c3)C2)cc1	i	2%	?	-3%	?	35µM*
COc1ccc(CN2CCC(CNC(=O)NC3CCCC3)CC2)cc1	nt	nt	i	nt	nt	nt
O=S(=O)(N=C(NS(=O)(=O)c1ccc(Cl)cc1)c1ccccc1)c1ccc(Cl)cc1	i	-2%	i	8%	nt	11µM*
O=C(NNc1nc2c(F)cccc2s1)C1COc2ccccc2O1 (centres undefined)	i	2%	i	-1%	0%	-12%[0.397 µM]
COc1ccc(OC)c(C2=CC(=O)C[C@H](c3ccc4c(c3)OCO4)C2)c1	i	2%	?	-17%	?	25µM*
CC(=O)Nc1cc2c(cc1[N+](=O)[O-])-c1ccccc1C2=NO	i	8%	nt	-3%	nt	0%
COc1cc(CNn2c(C)n[nH]c2=S)cc(Br)c1OCc1ccc(F)cc1	i	3%	i	-1%	?	35µM*
CCCc1ccc(C(C)NC(=S)NCc2ccc(F)cc2)cc1 (centres undefined)	3.5µM*	-6%	i	12%	-4%	5%
CNc1ccc(/C=C2\C=Cc3ccccc32)cc1OC	nt	-7%	nt	nt	nt	nt
Cc1cccc(C2=NN(c3ccc(Br)cc3)[C@@H](C(=O)N3CCOC3=O)[C@@H]2C)c1	i	?	i	-2%	nt	11%
Cc1ccc(CNC(=O)c2ccc(CSCc3cccc(C)c3)o2)cc1	i	?	i	1%	nt	35µM*
Cc1nc(NC(=O)c2ccco2)sc1-c1csc(Nc2ccc(Cl)cc2)n1	i	-6%	22µM*	5%	7%	?
COc1cccc(C(c2sc3nc(-c4ccco4)nn3c2O)N2CCCC2)c1 (centres undefined)	i	nt	i	0%	nt	24%
SMILES	Abeta yeast res	aSyn rescue	FUS yeast rescue	ERG Ets-DNA blk	Mito fusion yeast	TDP43 rescue
Cc1cc(C)n(-c2nc(-c3ccccc3)cs2)n1	i	-18%	i	-8%	-8%	-1%
COC(=O)[C@@]12CCCCC3=C1N(CCC3)C(=O)[C@H]2CC(=O)NCCCN1CCCC1=O	nt	nt	i	nt	nt	nt
CC(=O)N1CCN(CCS(=O)(=O)c2cc(Cl)ccc2Cl)CC1	i	-6%	i	2%	nt	?
CC(=O)Nc1ccc(C(=O)Nc2nc(-c3ccccn3)cs2)cc1	i	-12%	?	3%	1%	10%
COc1ccc(/C=N\NC(=O)Cc2cccn2C)cc1OCc1ccccc1	nt	nt	i	nt	nt	nt
CCOCCCNC(=O)Nc1cc(C(=O)NCc2ccc(C(C)C)cc2)ccc1N1CCCC1	i	nt	?	0%	nt	3%
COc1cccc(NC(=O)CCSc2ccc3ccccc3n2)c1	i	13%	nt	0%	21%	13µM*
O=C1CC(=C2c3ccccc3-c3ccccc32)C(=O)N1CCN1CCN(c2ccccc2)CC1	i	-1%	40µM*	4%	nt	-29%
COc1ccc(-c2nc3cnccn3c2Nc2ccc3c(c2)OCO3)cc1	i	6%	28µM*	-5%	3%	24%
O=C1N2Cc3ccccc3C2CS(=O)(=O)N1CCc1ccccc1 (centres undefined)	nt	nt	i	nt	nt	nt
CN1C(=O)/C(=N\OC(=O)c2ccccc2Cl)c2ccccc21	i	21%	i	4%	15%	18µM*
O=C(Nc1nc2n(n1)C(c1ccccc1)C=C(c1ccccc1)N2)c1ccc(Cl)c([N+](=O)[O-])c1 (centres undefined)	i	nt	i	-2%	nt	0%[9.22 µM]
CCC(CC)C(=O)NCc1ccc2c(c1)cc(C)n2C	i	-9%	i	-6%	-1%	-14%
NC(=S)c1ccc[n+]([O-])c1	i	0%	nt	-2%	nt	0%
Cc1ccccc1-c1noc(-c2ccc(N3CCCC3)c([N+](=O)[O-])c2)n1	i	nt	i	-11%	nt	6%
Cc1ccc(Cn2c(C)c(CNCCCc3ccccc3)c(C(=O)O)c2C)cc1	i	nt	i	3%	nt	-34%
O=C(NC(=S)NCc1ccccc1)c1ccc2c(c1)OCO2	i	2%	nt	-7%	?	25µM*
COc1ccc(N(CC(=O)Nc2cccc(N(C)S(C)(=O)=O)c2)S(=O)(=O)c2ccc(F)cc2)cc1	i	4%	?	-1%	5%	-17%
O=C(OCCCOc1ccc(F)cc1)c1ccc(O)cc1O	i	-11%	i	15%	2%	13µM*
Cc1c(CCNC(=O)c2ccco2)sc2nc(-c3ccc(F)cc3)nn12	i	nt	i	-1%	nt	?
